Shown are actives, neighbours in structure and some others; about 19% of the full set was active somewhere.
MCF10A rereplic: A quantitative high throughput screen for small molecules that induce DNA re-replication in MCF 10a normal breast cells. MCF 10A DNA re-replication, Hoechst nuclear intensity, 48 h. Potency, µM (highest dose often 46.1 µM), for the others: at the top dose activity, positive = re-replication, usual class: activators. 350,000 compounds, 2.9% hits. AID 624296, 2012; further: potency means the concentration at half of the fitted maximal effect; % of control where 0% means no effect; nearly all actives have a fitted effect of over 50% in size
TDP1 cell CPT: qHTS for Inhibitors of human tyrosyl-DNA phosphodiesterase 1 (TDP1): qHTS in cells in presence of CPT; 420,000 compounds, 12% hits; chicken DT40 Tdp1-/-;hTDP1 cells + 20 nM CPT, ATP luminescence, 48 h; Potency, µM (top dose mostly 46.2 µM), inactives show at the top dose activity change, negative = growth inhibition, hits mostly inhibitors; further: potency means the concentration at half of the fitted maximal effect; on the % scale 0 is the no-effect control and ±100 the full control effect; nearly all actives have a fitted effect of over 55% in size
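Chicken DT40 Tdp1-/- cells stably complemented with human TDP1 were seeded at 400 cells/well in medium containing 20 nM camptothecin, exposed to pin-transferred compounds, and grown at 37 °C for at least 48 hr. Viability was read as ATP luminescence.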
BCR signal inh: qHTS Assay to Find Inhibitors of Chronic Active B-Cell Receptor Signaling; AID 493014, 2011; Potency, µM (doses to about 46.1 µM), for the others: top-dose activity change, negative = inhibition, actives largely listed as inhibitors; 340,000 compounds, 0.05% hits; ABC-DLBCL IkBa-CBG/CBR reporter, luminescence ratio, 4 h; active means well fitted inhibition curve with a large enough effect in the signal ratio, with a control signal flat, not every such curve was filed as active; inconclusive means small, poorly fitted or top-dose-only effect, or effect the other way, or a change in a side signal; the % refers to the signal ratio;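 further: potency means the concentration at half of the fitted maximal effect; plate controls were basal doxycycline-induced cells for no effect and cells given 10 µM MG132 for full effect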
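Doxycycline induced both beetle luciferases in TMD8 lymphoma cells; IKK-driven degradation limits the IkappaBalpha-fused green signal, while red luminescence normalises for cell number and nonspecific effects. Compounds tested up to 46 uM, 4 hrs.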
TDP1 cell noCPT: qHTS for Inhibitors of human tyrosyl-DNA phosphodiesterase 1 (TDP1): qHTS in cells in absence of CPT; DT40 Tdp1-/- hTDP1 cells, no CPT, ATP luminescence, 48 h; Potency, µM (series often up to 46.2 µM), for inactives: at the highest dose activity change, negative = growth inhibition, hits mostly inhibitors; 420,000 compounds, 15% hits; further: potency means the concentration at half of the fitted maximal effect; on the % scale 0 is the no-effect control and ±100 the full control effect; nearly all actives have a fitted effect of over 55% in size
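DT40 Tdp1-/-;hTDP1 cells, no CPT (DMSO vehicle only), 400 cells/well; compounds pin-transferred; ≥48 hr, 37 °C; CellTiter-Glo 30 min RT dark, luminescence read.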
SW480 rereplic: A quantitative high throughput screen for small molecules that induce DNA re-replication in SW480 colon adenocarcinoma cells; SW480 DNA re-replication, Hoechst DNA content imaging, 48 h; Potency, µM (series often up to 46.1 µM), for the others: top-dose re-replication activation, most hits filed as activators; 340,000 compounds, 1.8% hits; further: potency means the concentration at half of the fitted maximal effect; % of control where 0% means no effect; nearly all actives have a fitted effect of over 55% in size
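Treated cells incubate 48 hr (37 C, 5% CO2), are stained 40 min with Hoechst, and nuclear fluorescence is enumerated; a rise in nuclei with high DNA signal marks re-replication.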
IL1B secr inh: qHTS for Inhibitors of Inflammasome Signaling: IL-1-beta AlphaLISA Primary Screen; THP-1 LPS/ATP IL-1B secretion, AlphaLISA, 16 h; stronger effect = lower value; 360,000 compounds, 4.7% hits; AID 743279, 2014; activity change, % at 57.5 µM; in the data active means activity change below about -50%; inconclusive means mostly about -30% to -49%; further: on the % scale 0 is the no-effect control and ±100 the full control effect
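Secreted IL-1B measured by AlphaLISA bead assay after 16 h compound exposure of THP-1 cells; compounds (final up to 57.5 uM) added 1 h before LPS (250 ng/mL) and ATP (1.25 mM) stimulation; lower signal means less secretion.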
* hit, by the source's call; ? = inconclusive; nt = no result shown; [ ] = remark or other dose. Unless noted, the call rests on the fitted dose curve; in most records, active means well fitted curve in the direction sought with a large enough effect; inconclusive means small, poorly fitted or top-dose-only effect, or another doubt; inactive means no such curve, though single readings can be large; an effect the other way counts as inactive or inconclusive.

SMILES	MCF10A rereplic	TDP1 cell CPT	BCR signal inh	TDP1 cell noCPT	SW480 rereplic	IL1B secr inh
CCc1c(C)nc(N2CCN(c3ccc(F)cc3)CC2)[nH]c1=O	3%	?	6%	-28%	-26%	-18
COc1ccccc1NC(=O)c1cnc(SCC(=O)NCC2CCCO2)n(C)c1=O (centres undefined)	?	10µM*	?	?	?	-97*
CNc1nc(NCc2cccc(OC)c2)c2sccc2n1	nt	7.3µM*	nt	10µM*	nt	50
C[n+]1ccccc1COc1ccc(C(C)(C)C)cc1	22%	2.1µM*	-2%	2.3µM*	-691%	-5
C=CC(C)(C)c1c2c(c(O)c3c(=O)c4ccc(O)c(O)c4oc13)C=CC(C)(C)O2	nt	3%[9.04 µM]	nt	-23%[9.04 µM]	nt	nt
CC(=O)c1cccc(-c2ccnc3c2CC(C(=O)Nc2cccnc2)O3)c1 (centres undefined)	nt	3%	nt	-23%	nt	59
O=C(c1ccc(-n2cccc2)cc1)N1CCN(Cc2ccccc2)CC1	19%	?	?	?	-16%	-30
COc1ccc(C(=O)c2ccc(OC)c(Br)c2)cc1Br	-7%	18µM*	-4%	21µM*	-3%	-8
CCN(c1ccccc1)c1nc(Cl)nc2c1cnn2C	17%	?	nt	13µM*	-11%	-11
CCN(CC)CCNC(=O)c1ccc(NC(=O)c2cccc(S(=O)(=O)N(C)C3CCCCC3)c2)cc1	-6%	?	nt	-3%	74%	-14
NC(=S)NN=C1c2cc(Cl)ccc2-c2c1cc(Cl)cc2[N+](=O)[O-]	20%	?	nt	?	?	19
O=C(NCc1cccc(Br)c1)C1CC2Cn3c(nc4ccccc43)C2N1Cc1ccccc1 (centres undefined)	19%	18µM*	nt	18µM*	-4%	-5
CCOc1ccc(NC(=O)CN(C)S(=O)(=O)c2ccc(-c3ccc(=O)[nH]n3)s2)cc1	-1%	-7%	?	13%	19%	15
CCCn1c(=O)c(C(=O)N/N=C/c2ccc(F)cc2)c(O)c2ccccc21	11%	9.2µM*	12%	5.2µM*	2%	4
Cc1[nH]c2ccccc2c1SCC(=O)N1CCN(c2ccccc2)CC1	2%	?	-3%	26µM*	8%	-19
C/C(=N\NC(=O)C1CCCN(S(=O)(=O)c2ccccc2)C1)c1ccccn1 (centres undefined)	?	5.8µM*	?	3.3µM*	5%	92
CCC(Sc1nc2cc(OC)c(OC)cc2c(=O)n1CCc1ccc(OC)c(OC)c1)C(=O)NCCOC (centres undefined)	22%	-28%	-14%	?	?	0
COc1ccc(OC)c(Nc2nc(NCc3ccco3)c3ccccc3n2)c1	?	?	1%	23µM*	?	-97*
Cc1cccc(Oc2ccc(NC(=O)C3CC=CCC3C(=O)O)cc2)c1 (centres undefined)	-2%	-29%	2%	2.1µM*	-1%	22
c1ccc(Cn2sc(=Nc3ccccc3)nc2-c2ccccc2)cc1	nt	3%	nt	-17%	nt	nt
COC(=O)CCN1CCC2CC1c1cc(N3CCCCC3)ccc12 (centres undefined)	nt	-4%	nt	-8%	nt	3
C=CCc1ccc(OCCN2CCc3ccccc3C2)c(OC)c1	1%	?	5%	16µM*	8%	-2

Assay outcomes deposited in PubChem BioAssay by National Center for Advancing Translational Sciences (NCATS).
